# Screening results from PubChem BioAssay.
# TDP1 inh: TDP1 (human) enzyme inhibition; Q9NUW8; recombinant TDP1, AlphaScreen DNA substrate cleavage; Potency, µM (titrated, usually from 130 µM), hits mostly inhibitors; 350,000 compounds, 0.28% hits; AID 485290; also: nearly all actives have a fitted effect of over 40% in size
#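 Compounds were preincubated with Tdp1 (1 nM final) for 15 min at room temperature before substrate (15 nM final) started a 5 min reaction; beads (10 ug/ml final) were then added for 10 min before AlphaScreen detection.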
# DT40 TDP1 CPT: growth inhibition of DT40 Tdp1-/-;hTDP1 cells with camptothecin (screen for TDP1 inhibitors) | 420,000 compounds, 12% hits | Potency, µM (doses to about 46.2 µM), most hits filed as inhibitors | chicken DT40 Tdp1-/-;hTDP1 cells + 20 nM CPT, ATP luminescence, 48 h; also: nearly all actives have a fitted effect of over 55% in size
#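 Chicken DT40 Tdp1-/- cells complemented with human TDP1, 400 cells/well, exposed to compounds plus 20 nM camptothecin for at least 48 h at 37 C; viability read as ATP content by CellTiter-Glo luminescence.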
# VDR inhibitor: blocks the human vitamin D receptor | P11473 | VDR-SRC2-3 peptide fluorescence polarization, 2 h | Potency, µM, usual class: inhibitors | 400,000 compounds, 0.93% hits | AID 504847
#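 Measured by FP: displacement of SRC2-3 coactivator peptide from VDR by library compounds, following a two-hour ambient incubation.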
# DT40 TDP1 no CPT: qHTS for Inhibitors of human tyrosyl-DNA phosphodiesterase 1 (TDP1): qHTS in cells in absence of CPT. DT40 Tdp1-/- hTDP1 cells, no CPT, ATP luminescence, 48 h. Potency, µM (top dose mostly 46.2 µM), most hits filed as inhibitors. 420,000 compounds, 15% hits; also: nearly all actives have a fitted effect of over 55% in size
#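 A cellular qHTS used chicken DT40 cells lacking endogenous Tdp1 but carrying stably transfected human TDP1. Compounds were applied without camptothecin, and cell growth kinetics were judged by ATP-dependent luminescence after ≥48 hr.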
# PLK1 PBD inh: inhibitors of human PLK1 polo-box domain binding; Plk1 PBD binding of FITC phosphopeptide, fluorescence polarization; Potency, µM, usual class: inhibitors; 360,000 compounds, 2.8% hits; also: series mostly up to about 57 µM; nearly all actives have a fitted effect of over 65% in size
# KAT2A inh: blocks human GCN5L2 histone acetyltransferase; GCN5L2 HAT assay, ThioGlo1 CoA-SH fluorescence; Potency, µM (series often up to 58.9 µM), most hits filed as inhibitors; 390,000 compounds, 0.21% hits; AID 504327
#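 GCN5L2 (20nM final) in 50mM HEPES, 0.1mM EDTA pH 7.5, 0.01% Tween-20 was preincubated 15 min at room temperature with compound, then given ThioGlo1 (50uM), H3(1-25) peptide (75uM) and acetyl-CoA (70uM); CoA-thiol fluorescence (Ex340/Em540) was read at 0 and 20 min.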
# Numbers stand for hits; n = inactive; u = inconclusive; x = no result given; [ ] = dose if it differs, or a comment. Compounds with a hit are over-represented: about 18% of the library has one in this group of screens. Calls follow the shape of the dose curve; as a rule, active = well fitted curve in the direction sought with a large enough effect; inconclusive = small, poorly fitted or top-dose-only effect, or another doubt; inactive = no such curve, though single readings can be large; an effect the other way counts as inactive or inconclusive.
SMILES,TDP1 inh,DT40 TDP1 CPT,VDR inhibitor,DT40 TDP1 no CPT,PLK1 PBD inh,KAT2A inh
COc1ccc(OC)c(S(=O)(=O)N2CCc3ccccc32)c1,n,n,n,n,n,n
O=C(NCC1CCCO1)c1ccc2c(=O)n(CC3CCCO3)c(=S)[nH]c2c1 (stereo not drawn),n,n,n,n,n,n
O=C(Nc1ccccc1)c1cc(C2CCCN(C(=O)C/C=C/c3ccccc3)C2)on1 (stereo not drawn),x,u,x,20.6µM,n,x
COc1ccc(F)cc1S(=O)(=O)NCC(c1ccco1)S(=O)(=O)c1ccc(F)cc1 (stereo not drawn),n,u,n,u,x,n
CC(C)[C@H](NS(=O)(=O)c1ccc(Cl)cc1)C(=O)OCC(=O)NCCN1C(=O)CSC1=O,n,n,n,n,n,n
O=C(CCCCn1c(=O)c2ccccc2n(CC(=O)Nc2ccc(F)cc2F)c1=O)NCCc1ccccc1,n,n,n,n,x,n
CC(C)N1CC2(CC(c3ccccc3F)=NO2)CN1C(=O)c1ccc(C(C)(C)C)cc1 (stereo not drawn),x,23µM,x,10µM,n,x
COc1cccc(N2CC(O)Cn3c2nc2c3c(=O)n(CCCc3ccccc3)c(=O)n2C)c1 (stereo not drawn),n,11.6µM,n,16.4µM,n,n
COc1ccc(N2CCC(CNC(=S)Nc3c(C)cc(C)cc3C)C2)cc1 (stereo not drawn),n,u,n,u,12µM,n
Cc1occc1C(=O)Nc1ccc([N+](=O)[O-])cc1Br,n,1.3µM,n,29.1µM,n,n
COc1ccc(NC(=O)c2cc3ccccn3n2)cc1,n,n,n,n,n,n
CC(=O)c1cc(-c2ccccc2)n(CC(=O)N2CCN(C3CCCC3)CC2)c1C,n,u,n,23µM,n,n
COc1ccc(OC)c(C2C(C(=O)N3CCCCC3)=C(C)Nc3nc4ccccc4n32)c1 (stereo not drawn),n,n,n,n,x,n
O=C(C1CCN(c2ncnc3c2sc2cccc(F)c23)CC1)N1CCOCC1,n,12µM,n,29µM,n,n
CCCCCNC(=O)c1c[nH]c2ccc(S(=O)(=O)N3CCC4(CC3)OCCO4)cc2c1=O,x,u,n,u,n,n
CCc1ncc(CN2CCCC(C(=O)Nc3ccc(-c4cscn4)cc3)C2)cn1 (stereo not drawn),n,n,n,n,n,n
CC(C)COc1ccc(C(=O)N2CCC(c3nc4ccccc4s3)CC2)cc1,n,n,n,u,x,n
Cc1cccn2c(=O)c3cc(S(=O)(=O)c4ccccc4)c(=N)n(CC4CCCO4)c3nc12 (stereo not drawn),n,u,n,11.6µM,n,n
Cc1ccc2cc(CCNC(=O)c3ccc(S(=O)(=O)N4CCOCC4)cc3)c(=O)[nH]c2c1C,n,u,n,u,n,n
Cc1ccc2nc(-c3ccc(N=Nc4cc(S(=O)(=O)O)c5ccccc5c4O)cc3)sc2c1S(=O)(=O)O,n,u,n,u,x,x
CCOC(=O)c1sc(-c2ccc(Cl)cc2Cl)nc1O,n,25.9µM,n,18.4µM,u,n
CC1=Nc2cc(C(=O)NCCCOC(C)C)ccc2Sc2ccccc21,n,16µM,n,21µM,n,n
c1ccc2c(-c3nc(C4CCCCC4)no3)cc(-c3ccncc3)nc2c1,n,u,n,23.1µM,n,n
Cc1ccc(S(=O)(=O)N2CCN(C(=O)COC(=O)/C=C/c3ccc(F)cc3)CC2)c(C)c1,n,u,n,u,n,n
Cc1cccc(-n2c(O)c(C=Nc3ccccc3-c3n[nH]c(=S)[nH]c3=O)c3ccccc3c2=O)n1,n,u,n,u,26.7µM,n
SMILES,TDP1 inh,DT40 TDP1 CPT,VDR inhibitor,DT40 TDP1 no CPT,PLK1 PBD inh,KAT2A inh
CCCCCCCCNS(=O)(=O)CCNC1CC1,x,u,n,n,n,x
CCOc1ccc(/C=C/c2nc(C#N)c(NC3CCCCC3)o2)cc1,n,u,n,u,x,n
Cc1noc(C)c1CSc1nc2ccccc2c(=O)n1-c1ccc(F)cc1F,n,8.2µM,n,7.3µM,n,n
CCN(CC)S(=O)(=O)c1ccc(NC(=O)c2cc(-c3cccs3)nc3ccccc23)cc1,n,u,n,u,n,n
CC(C)C(NC(=O)c1ccccc1F)C(=O)NCc1ccccc1 (stereo not drawn),n,u,u,u,26.7µM,n
CCSc1ncc(Cl)c(C(=O)Nc2nc3ccc(S(C)(=O)=O)cc3s2)n1,n,n,n,n,x,n
O=C(CCCn1c(=O)c2ccccc2n(Cc2cccc(F)c2)c1=O)NCc1ccccc1Cl,n,u,u,u,x,n
Cc1cc2ccccc2n1CCNC(=O)c1cccc(Cl)c1,n,14.6µM,n,7.31µM,x,n
COC(=O)Cc1c[nH]c2cccc(OCC(O)CN(Cc3ccc([N+](=O)[O-])cc3)C(C)(C)C)c12 (stereo not drawn),n,u,n,18µM,n,n
Cn1c(=O)c2c(-c3ccccc3)n(-c3cc([N+](=O)[O-])ccc3O)cc2n(C)c1=O,x,n,x,n,n,x
COc1ccc(Cl)cc1C(=O)NNC(=O)c1nn(C)c(=O)c2ccccc12,n,u,n,16.4µM,n,n
CC(=O)Nc1ccc(/C=C/c2ccc3c([N+](=O)[O-])cccc3n2)cc1,n,n,n,n,n,n
C=CCn1c(-c2ccccc2)nc(=S)c2c1CCCC2,x,u,n,23µM,n,n
CC1CCCN(C2(O)C(=O)Nc3ccc([N+](=O)[O-])cc32)C1 (stereo not drawn),x,n,n,n,n,n
COc1ccc(CC(=O)Nc2sc3c(c2C(=O)Nc2ccc(C)cc2)CCCCC3)cc1,n[12.3 µM],u,u,16µM,x,n
CCn1nc(NC(=O)c2ccncc2)c2cc3cccc(C)c3nc21,n,n,n,n,n,n
CCOC(=O)C1CCCCN1Cc1ccc(OC)c(OC)c1 (stereo not drawn),n,n,n,u,n,n
Cc1[nH]nc2c1/C(=N\O)CC(C)(C)C2,n,n,n,n,n,n
O=C(NCc1ccccc1)c1ccc(CSc2nc3cccnc3n2Cc2cccc(F)c2)cc1,n,13µM,n,10µM,x,n
Cn1c(OCC2CCCO2)nc2cc(-c3ccccc3)sc2c1=O (stereo not drawn),x,23µM,x,u,n,x
COc1cccc(CNC(=O)Cc2csc(NC(=O)Nc3ccccc3OC)n2)c1,n,u,n,21µM,n,n
COc1ccc(Cl)cc1NC(=O)CN(C)CC(=O)Nc1cccc(S(=O)(=O)N2CCCC2)c1,n,23µM,n,u,n,n
Nc1nc(-c2nc3ccccc3[nH]2)cs1,n,23µM,n,u,n,n
COc1ccc(-c2nnc3n2N=C(c2c(OC)cccc2OC)CS3)c(OC)c1,n,x,x,x,x,x
CCCC[C@@H]1C=C(C(=O)O)[C@H](c2ccc(CC)cc2)N1S(=O)(=O)c1ccc(C)cc1,n,n,n,n,n,n
